For 12 compounds, Potency and outcome results are on record in PubChem BioAssay (NCATS).

Experiment [1] has as its target Cytochrome P450 2C9 (Homo sapiens) (UniProt P11712). The experiment in a line: Cytochrome P450 family 2 subfamily C member 9 (CYP2C9) small molecule antagonists: luciferase biochemical (cell-free) qHTS assay (AID 1645842; active = well fitted curve in the direction sought with a large enough effect in the repeat runs; an effect the other way counts as inactive or inconclusive; also: nearly all actives have a fitted effect of over 55% in size; also: potency is read from the fitted curve at half-maximal effect). In a few lines:
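Luminescence, after 20 min with luciferin detection reagent, reflected CYP2C9 turnover during a 1 h NADPH-driven reaction at 37C. Enzyme-substrate mix contained 0.4% bovine serum albumin and was preincubated with compound 10 min at room temperature.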
A general note: qHTS replaces the single test concentration by a dilution series.

Experiment [2] is described as follows: Primary qHTS for inhibitors of nuclear receptor binding SET domain protein 2 (NSD2) in an isogenic RCH-ACV NSD2 p.E1099K mutant (9B) (AID 1645876). Also: nearly all actives have a fitted effect of over 70% in size. Also: potency is read from the fitted curve at half-maximal effect.
Experiment [3] is described as follows: Primary qHTS for inhibitors of nuclear receptor binding SET domain protein 2 (NSD2) in an RCH-ACV wild type WT cells (2C) (AID 1645877). Also: nearly all actives have a fitted effect of over 70% in size. Also: potency is read from the fitted curve at half-maximal effect.
Experiment [4] concerns the target Rap guanine nucleotide exchange factor 3 (Homo sapiens) (UniProt O95398). Put plainly: Confirmatory qHTS for antagonist of cAMP-regulated guanine nucleotide exchange factor 3 (EPAC1) (AID 1645880). Also: nearly all actives have a fitted effect of over 55% in size. In a few lines:
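Nucleotide exchange uses 100 nM EPAC1, 250 nM RAP1B-BODIPY-GDP and 50 uM GDP, with compounds in a concentration-titration series. After 5 min at room temperature, fluorescence (480 nm ex/540 nm em) is read every 5 min for 30 min. Data are normalized to control ATA and DMSO.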

Experiment [5] shares this target. Put plainly: Confirmatory qHTS for agonist of cAMP-regulated guanine nucleotide exchange factor 3 (EPAC1) (AID 1645881).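 Also: EPAC1 catalysed release of BODIPY-GDP from Rap1B seen as fluorescence loss; nearly all actives have a fitted effect of over 75% in size.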
Experiment [6] addresses Rap guanine nucleotide exchange factor 4 (Homo sapiens) (UniProt Q8WZA2). Put plainly: Confirmatory qHTS for agonist of cAMP-regulated guanine nucleotide exchange factor 4 (EPAC2) (AID 1645884).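 Also: nucleotide exchange releases bodipy-GDP from Rap1 and this lowers its fluorescence; nearly all actives have a fitted effect of over 65% in size.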
Experiment [7] shares this target. The experiment in a line: Confirmatory qHTS for antagonist of cAMP-regulated guanine nucleotide exchange factor 4 (EPAC2) (AID 1645885). Also: nearly all actives have a fitted effect of over 25% in size.
The target in experiment [8] is Cytochrome P450 2D6 (Homo sapiens) (UniProt P10635). The experiment in a line: Cytochrome P450 family 2 subfamily D member 6 (CYP2D6) small molecule antagonists: luciferase biochemical (cell-free) qHTS assay (AID 1645840; active = well fitted curve in the direction sought with a large enough effect in the repeat runs; an effect the other way counts as inactive or inconclusive; also: nearly all actives have a fitted effect of over 55% in size; also: potency is read from the fitted curve at half-maximal effect). In a few lines: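 P450-Glo luminescent screen: recombinant CYP2D6 enzyme–proluciferin substrate mix preincubated with compound 10 min at room temperature, then NADPH regeneration added for 1 h at room temperature. Detection reagent added for 20 min; luciferin light read as relative luminescence units.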
Cytochrome P450 2D6 (Homo sapiens), sequence (P10635 whole entry, looked up): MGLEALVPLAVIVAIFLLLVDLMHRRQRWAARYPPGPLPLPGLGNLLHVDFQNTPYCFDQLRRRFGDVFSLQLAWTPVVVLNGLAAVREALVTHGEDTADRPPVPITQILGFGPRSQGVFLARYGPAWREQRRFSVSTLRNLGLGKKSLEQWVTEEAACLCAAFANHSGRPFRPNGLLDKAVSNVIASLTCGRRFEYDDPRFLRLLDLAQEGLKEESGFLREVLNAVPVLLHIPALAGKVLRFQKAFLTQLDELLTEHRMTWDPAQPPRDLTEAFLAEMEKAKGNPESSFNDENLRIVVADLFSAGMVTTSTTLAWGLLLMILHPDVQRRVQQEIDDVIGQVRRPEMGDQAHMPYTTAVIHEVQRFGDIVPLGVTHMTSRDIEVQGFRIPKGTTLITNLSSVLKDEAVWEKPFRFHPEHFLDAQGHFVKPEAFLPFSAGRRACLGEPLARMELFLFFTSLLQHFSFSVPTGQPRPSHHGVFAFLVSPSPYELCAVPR

A short description of experiment [9]: Viability counterscreen for antagonist of constitutive androstane receptor (CAR) against the NCATS DSHEA and TCM libraries (AID 1794837).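 Also: compound exposure lasted 24 h before viability reading.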 The method in brief:
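Cell viability, CellTiter-Fluor, Ex/Em 405/540 nm, 1 h at 37C. HepG2-CYP2B6-hCAR, 2,500 cells/well; cpds + CITCO 48 uM final (antagonist mode), 24 h, 37C/5% CO2.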
A general note: Counterscreens check selectivity or assay interference.

Experiment [10] concerns the target Papain (Carica papaya) (UniProt P00784). The experiment in a line: Primary qHTS assay for inhibitors of the protease papain (AID 1645873).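 Also: papain turnover of Z-FR-AMC read as the AMC fluorescence gain over 10 min; series mostly up to about 50 µM.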

Records with an inconclusive call do not appear. The source made the active and inactive calls. Unless noted, calls follow the shape of the dose curve; as a rule, active = well fitted curve in the direction sought with a large enough effect; inconclusive = small, poorly fitted or top-dose-only effect, or another doubt; inactive = no such curve, though single readings can be large; an effect the other way counts as inactive or inconclusive.

Cytochrome P450 2C9 (Homo sapiens), sequence (P11712 whole entry, looked up): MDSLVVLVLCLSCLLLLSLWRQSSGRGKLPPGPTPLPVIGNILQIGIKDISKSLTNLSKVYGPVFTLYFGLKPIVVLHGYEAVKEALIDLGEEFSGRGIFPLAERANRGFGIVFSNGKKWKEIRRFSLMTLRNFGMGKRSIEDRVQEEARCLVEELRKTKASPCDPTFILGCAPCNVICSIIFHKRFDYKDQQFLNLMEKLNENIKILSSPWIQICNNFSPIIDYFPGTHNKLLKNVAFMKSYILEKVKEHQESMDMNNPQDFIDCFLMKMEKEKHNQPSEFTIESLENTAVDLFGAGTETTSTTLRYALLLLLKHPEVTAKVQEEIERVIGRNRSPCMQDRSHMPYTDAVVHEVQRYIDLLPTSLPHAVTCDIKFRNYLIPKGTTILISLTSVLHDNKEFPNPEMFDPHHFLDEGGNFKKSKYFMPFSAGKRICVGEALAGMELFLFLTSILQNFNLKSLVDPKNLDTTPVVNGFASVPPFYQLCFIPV
Rap guanine nucleotide exchange factor 4 (Homo sapiens), sequence (Q8WZA2 whole entry, looked up): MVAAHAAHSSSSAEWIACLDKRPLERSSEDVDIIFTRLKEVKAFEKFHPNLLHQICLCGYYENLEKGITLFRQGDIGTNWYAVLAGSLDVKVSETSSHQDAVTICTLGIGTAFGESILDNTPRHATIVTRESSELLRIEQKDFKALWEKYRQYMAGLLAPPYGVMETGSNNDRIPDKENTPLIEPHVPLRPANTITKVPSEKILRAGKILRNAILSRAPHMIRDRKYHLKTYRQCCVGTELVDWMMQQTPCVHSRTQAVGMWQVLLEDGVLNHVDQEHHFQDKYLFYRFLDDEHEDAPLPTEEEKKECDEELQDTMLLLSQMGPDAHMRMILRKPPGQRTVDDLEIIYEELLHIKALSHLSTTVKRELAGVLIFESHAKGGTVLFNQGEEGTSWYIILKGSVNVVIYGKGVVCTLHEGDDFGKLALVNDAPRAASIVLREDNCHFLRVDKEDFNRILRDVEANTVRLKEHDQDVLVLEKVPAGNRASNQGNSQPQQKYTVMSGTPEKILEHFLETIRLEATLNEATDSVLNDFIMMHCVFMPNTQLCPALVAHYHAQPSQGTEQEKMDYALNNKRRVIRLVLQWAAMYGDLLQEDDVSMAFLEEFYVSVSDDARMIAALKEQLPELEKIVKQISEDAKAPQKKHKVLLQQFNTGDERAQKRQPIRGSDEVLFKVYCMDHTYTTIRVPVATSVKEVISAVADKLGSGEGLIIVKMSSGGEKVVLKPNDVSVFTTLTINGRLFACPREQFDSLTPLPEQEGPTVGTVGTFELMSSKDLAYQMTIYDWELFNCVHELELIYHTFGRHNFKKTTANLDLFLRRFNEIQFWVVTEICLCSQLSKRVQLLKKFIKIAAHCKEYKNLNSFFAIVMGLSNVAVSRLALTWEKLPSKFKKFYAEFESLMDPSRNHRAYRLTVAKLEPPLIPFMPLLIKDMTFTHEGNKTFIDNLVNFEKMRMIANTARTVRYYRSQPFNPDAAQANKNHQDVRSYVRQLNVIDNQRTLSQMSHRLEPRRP
Rap guanine nucleotide exchange factor 3 (Homo sapiens), sequence (O95398 whole entry, looked up): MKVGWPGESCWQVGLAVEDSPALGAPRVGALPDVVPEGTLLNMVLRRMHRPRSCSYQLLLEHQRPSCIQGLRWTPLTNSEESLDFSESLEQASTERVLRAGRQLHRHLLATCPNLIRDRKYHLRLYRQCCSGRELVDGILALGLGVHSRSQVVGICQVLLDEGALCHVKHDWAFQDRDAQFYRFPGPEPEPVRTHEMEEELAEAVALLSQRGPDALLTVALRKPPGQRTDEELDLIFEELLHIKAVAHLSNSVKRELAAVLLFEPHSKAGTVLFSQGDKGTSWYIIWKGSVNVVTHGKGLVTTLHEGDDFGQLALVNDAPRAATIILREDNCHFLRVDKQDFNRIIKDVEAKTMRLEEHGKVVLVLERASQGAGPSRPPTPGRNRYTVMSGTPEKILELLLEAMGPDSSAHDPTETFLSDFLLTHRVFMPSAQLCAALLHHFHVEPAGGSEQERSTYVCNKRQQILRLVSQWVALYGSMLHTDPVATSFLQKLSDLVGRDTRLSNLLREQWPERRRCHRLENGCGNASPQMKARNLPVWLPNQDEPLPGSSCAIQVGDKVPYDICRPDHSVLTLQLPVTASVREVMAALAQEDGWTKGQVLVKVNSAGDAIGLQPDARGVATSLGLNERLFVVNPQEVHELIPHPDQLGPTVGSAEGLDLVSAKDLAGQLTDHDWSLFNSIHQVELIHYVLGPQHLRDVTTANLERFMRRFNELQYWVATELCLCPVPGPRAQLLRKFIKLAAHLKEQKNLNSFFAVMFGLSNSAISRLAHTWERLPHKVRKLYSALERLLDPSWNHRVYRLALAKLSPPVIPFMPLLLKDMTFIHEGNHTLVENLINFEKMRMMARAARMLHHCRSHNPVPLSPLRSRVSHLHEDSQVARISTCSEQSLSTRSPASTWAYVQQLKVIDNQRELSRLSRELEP
Papain (Carica papaya), sequence (P00784 whole entry, looked up): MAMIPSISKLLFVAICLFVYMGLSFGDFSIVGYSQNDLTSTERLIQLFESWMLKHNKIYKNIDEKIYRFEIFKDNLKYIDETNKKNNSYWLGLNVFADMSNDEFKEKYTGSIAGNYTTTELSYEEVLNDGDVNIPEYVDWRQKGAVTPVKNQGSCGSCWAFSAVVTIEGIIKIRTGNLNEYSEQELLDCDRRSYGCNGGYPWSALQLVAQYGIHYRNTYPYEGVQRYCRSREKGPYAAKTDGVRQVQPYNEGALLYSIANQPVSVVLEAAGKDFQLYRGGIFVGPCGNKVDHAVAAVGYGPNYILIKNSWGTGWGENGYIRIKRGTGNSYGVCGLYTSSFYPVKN

For the compound `CC(=O)Oc1ccc2c(c1)CC[C@@H]1[C@@H]2CC[C@]2(C)[C@@H](O)CC[C@@H]12`, the Potency result in experiment [1], in experiment [4], in experiment [6] and in experiment [7] was “inactive” throughout. Also, the figures for the Potency in experiment [2] and in experiment [3] were 13.3 µM (active) and 8.41 µM (active), respectively. Besides, the result in [5] was inactive.

As to `C/C=C/c1ccc(OC)cc1`, the Potency entry in [8], in experiment [2] and in [3] was “inactive” each time. The compound was classed as inactive in experiment [9].

With `CCN(CCCCOC(=O)c1ccc(OC)c(OC)c1)C(C)Cc1ccc(OC)cc1` (stereo unspecified), the Potency entry in [1] is “inactive”.

In the case of `CC(=O)OCC(=O)[C@@]1(OC(C)=O)[C@@H](C)C[C@H]2[C@@H]3C[C@H](F)C4=CC(=O)C=C[C@]4(C)[C@@]3(F)[C@@H](O)C[C@@]21C`, in experiment [8], the Potency result was “inactive”. In experiment [3], the Potency was 0.0188 µM (active).

As for `C[C@@H]1CN(CCCn2c3ccccc3c3ccccc32)C[C@H](C)N1`, in [1], the Potency entry is “inactive”. The values for the Potency in experiment [2] and in experiment [3] were 26.6 µM (active) and 23.7 µM (active), respectively.

As for `C[C@]12CCC(=O)C=C1[C@@H]1C[C@@H]1[C@H]1[C@@H]3[C@@H]4C[C@@H]4[C@@]4(CCC(=O)O4)[C@@]3(C)CC[C@@H]12`, in experiment [1], the Potency result was “inactive”.

Regarding `CCCC1O[C@@H]2C[C@H]3[C@@H]4CCC5=CC(=O)C=C[C@]5(C)[C@H]4[C@@H](O)C[C@]3(C)[C@]2(C(=O)CO)O1` (stereo partly specified), the Potency in experiment [1] was 15.1 µM (active). Also, the Potency result in [10] is “inactive”.

Consider `Cc1cc(=O)n(-c2ccccc2)n1C`, for which the Potency entry in [8], in experiment [2] and in experiment [3] was “inactive” each time.

On to `CCN1CCC[C@H]1CNC(=O)c1c(OC)ccc(Br)c1OC`, for which the Potency result in [1], in experiment [2] and in experiment [3] was “inactive” in each case.

As for `COc1cc(N)c(Cl)cc1C(=O)NC1CCN(CCCOc2ccc(F)cc2)CC1OC` (stereo unspecified), the Potency entry in [1] was “inactive”. Moreover, the results for the Potency in [2] and in [3] were 15 µM (active) and 21.1 µM (active), respectively.

Regarding `C=CCc1ccc(O)c(OC)c1`, the Potency entry in experiment [8], in [2] and in experiment [3] was “inactive” each time. For the same compound, in [9], the outcome was inactive.

`CCCCOc1ccc(C(=O)CCN2CCCCC2)cc1`: the Potency was 4.9 µM (active) in experiment [8], 15 µM (active) in experiment [2] and 13.3 µM (active) in experiment [3].
